ALDH1A1 block = blocks purified human ALDH1A1 activity. Purified ALDH1A1, NADH fluorescence, propionaldehyde substrate. Potency, µM (doses to about 75.3 µM), actives largely listed as inhibitors. actives 7.3% (n = 220,000). AID 1030; active means well fitted inhibition curve with a large enough effect, not every such curve was filed as active; inconclusive means small, poorly fitted or top-dose-only effect, or another doubt; inactive means no such curve, though single readings can be large or run the other way
Target sequence (P00352 whole entry, looked up): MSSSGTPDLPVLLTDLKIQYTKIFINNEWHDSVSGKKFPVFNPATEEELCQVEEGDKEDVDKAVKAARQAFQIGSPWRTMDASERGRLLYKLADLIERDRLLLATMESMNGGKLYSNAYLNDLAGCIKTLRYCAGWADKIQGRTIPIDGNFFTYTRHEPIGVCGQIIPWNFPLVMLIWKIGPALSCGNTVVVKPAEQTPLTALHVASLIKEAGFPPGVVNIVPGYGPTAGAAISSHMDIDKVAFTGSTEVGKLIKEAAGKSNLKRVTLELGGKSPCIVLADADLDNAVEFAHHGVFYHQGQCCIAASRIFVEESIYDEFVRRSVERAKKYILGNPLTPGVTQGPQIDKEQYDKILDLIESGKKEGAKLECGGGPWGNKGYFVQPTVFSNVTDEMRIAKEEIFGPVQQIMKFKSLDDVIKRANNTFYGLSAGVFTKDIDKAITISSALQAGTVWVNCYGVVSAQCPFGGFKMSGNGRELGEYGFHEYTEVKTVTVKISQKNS
IMPase cell inh = membrane-permeable compound that blocks inositol monophosphatase; CHO-M1 cells, IP1 accumulation, HTRF TR-FRET ratio; inhibition (IP1 accumulation), % at 46.1 µM; 120,000 tested, under 10 active; AID 901; active means well fitted curve in the direction sought with a large enough effect in the signal ratio, not every such curve was filed as active; inconclusive means small, poorly fitted or top-dose-only effect, or a change in a side signal; inactive means no such curve, though single readings can be large or run the other way; the % refers to the signal ratio;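 further: cells stimulated with carbachol in lithium chloride buffer; higher means more IMPase inhibition seen as more IP1 and lower FRET ratio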
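Cellular IMPase inhibition is scored as a rise in cytosolic IP1, detected by competitive TR-FRET between d2-labelled IP1 and a europium anti-IP1 antibody. M1-expressing CHO cells were stimulated with carbachol for 30 min at 37C, with lithium (50 mM LiCl) present in the buffer.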
HPGD inh = HPGD (human) dehydrogenase inhibition; P15428; purified HPGD, NADH fluorescence kinetic, PGE2 substrate; Potency, µM, actives largely listed as inhibitors; actives 4.3% (n = 150,000); AID 894; active means well fitted inhibition curve with a large enough effect, not every such curve was filed as active; inconclusive means small, poorly fitted or top-dose-only effect, or another doubt; inactive means no such curve, though single readings can be large or run the other way
Target sequence (P15428 whole entry, looked up): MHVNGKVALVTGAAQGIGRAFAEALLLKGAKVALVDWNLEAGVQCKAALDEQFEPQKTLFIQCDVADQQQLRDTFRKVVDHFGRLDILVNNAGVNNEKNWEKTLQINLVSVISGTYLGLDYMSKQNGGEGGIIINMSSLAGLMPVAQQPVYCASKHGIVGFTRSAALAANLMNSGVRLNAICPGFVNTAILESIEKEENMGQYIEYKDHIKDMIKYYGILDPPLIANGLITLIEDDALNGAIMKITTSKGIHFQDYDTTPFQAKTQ
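20 nM HPGD preincubated 15 min at room temperature with compound in 50 mM Tris-HCl pH 8, 0.01% Tween 20. Started with 1 mM NAD+ and 30 uM prostaglandin E2; NADH fluorescence (360/450 nm) read 5 times over 30-s intervals, last minus first.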
IMPase Li cell = cell-permeable IMPase inhibitors with lithium potentiation; Potency, µM (titrated, usually from 59.4 µM), usual class: inhibitors; CHO-M1 cells, IP1 TR-FRET (IP-One), carbachol + lithium; actives 0.35% (n = 210,000);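 further: IP1 builds up when IMPase is blocked and the TR-FRET signal falls; nearly all actives have a fitted effect of over 50% in size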
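Concentration–response in CHO-M1 cells, lithium-potentiated; 30 min at 37C. IP1 detected by competitive TR-FRET after 10 min lysis at RT. Hill-fitted AC50.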
NPSR antag = blocks cAMP signaling of the human neuropeptide S receptor | actives 1% (n = 220,000) | Q6W5P4 | Potency, µM (series often up to 38.3 µM), most hits filed as inhibitors | CHO-NPSR cells, cAMP TR-FRET, antagonist mode; further: nearly all actives have a fitted effect of over 50% in size
12-hLO inh = inhibitors of human 12-lipoxygenase (ALOX12). AID 1452. Potency, µM (top dose mostly 57.1 µM), usual class: inhibitors. actives 0.12% (n = 150,000). purified 12-hLO, xylenol orange hydroperoxide absorbance. P18054; further: nearly all actives have a fitted effect of over 55% in size
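Hydroperoxide output read as Fe(III)-xylenol orange absorbance, 573-to-405 nm ratio, after 30 min reaction with 40 uM arachidonic acid. Enzyme: 150 nM purified human 12hLO, 15 min compound preincubation; 25 mM Hepes pH 7.0, room temperature.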
Hits are given with their value; n = inactive; u = inconclusive; x = no result shown; [ ] = another dose, or the depositor's remark. Most compounds without a hit are left out; they make up all but 8.9% or so of the library. Unless noted, the call rests on the fitted dose curve; in most records, active means well fitted curve in the direction sought with a large enough effect; inconclusive means small, poorly fitted or top-dose-only effect, or another doubt; inactive means no such curve, though single readings can be large; an effect the other way counts as inactive or inconclusive.

SMILES | ALDH1A1 block | IMPase cell inh | HPGD inh | IMPase Li cell | NPSR antag | 12-hLO inh
Oc1ccc(/C=N/Nc2nc(N3CCCC3)nc(N3CCCC3)n2)cc1O | 13µM | x | x | n | n | x
CC1=NCCN1S(=O)(=O)c1cc([N+](=O)[O-])ccc1Cl | 7.9µM | x | x | n | n | x
COc1ccccc1OCc1nnc(SCC(=O)Nc2ccc(C)cc2)n1C | n | n | n | n | n | n
O=C(O)c1ccc(N2CC3CC(C2)c2cccc(=O)n2C3)c(NC(=S)Nc2ccc(Cl)cc2Cl)c1 (centres undefined) | 16µM | x | x | n | n | x
COc1cc(OC)cc(N2C(=O)CSCC2=O)c1 | x | x | x | x | n | x
O=C(NC(Nc1ncc(S(=O)(=O)c2ccc([N+](=O)[O-])cc2)s1)(C(F)(F)F)C(F)(F)F)c1ccc(Cl)cc1 | n | n | n | n | 13µM | u
COc1ccc(C2CC(c3ccc(Br)cc3)=NN2C(=S)Nc2ccccc2)cc1 (centres undefined) | 11µM | x | x | n | n | x
O=C(Nc1ccc(N2CCOCC2)cc1)c1cccc(S(=O)(=O)N2CCCC2)c1 | u | n | n | n | n | n
CCC(=O)N1c2ccccc2NC2=C(C(=O)CCC2)C1c1cccnc1 (centres undefined) | n | n | n | n | n | n
CC(C)(C)C1CCc2sc(-c3nnc(CCl)o3)cc2C1 (centres undefined) | 22.4µM | x | x | n | n | x
Cc1c(Cl)cnc(NC(=O)COC(=O)C(NC(=O)c2ccco2)C(C)C)c1Cl (centres undefined) | 11.2µM | n | n | n | n | n
Cc1ccc(/C=N/n2c(-c3ccncc3)n[nH]c2=S)cc1 | u | x | 20µM | n | n | n
CC1=C(C(=O)OC(C)C)C2(O)C(=O)c3ccccc3C2(O)N1 (centres undefined) | 13µM | n | n | n | n | n
Cc1cccc2cc(COC(=O)c3ccccc3)c(=O)[nH]c12 | n | n | n | u | n | n
Cc1ccc(SCCC(=O)NCc2ccco2)cc1 | n | n | 28µM | n | n | n
O=C(CCN1C(=O)c2ccccc2C1=O)Nc1cccc(S(=O)(=O)NC2=NCCC2)c1 | n | x | x | n | n | x
CC(C)N(Cc1nccn1C)C(=O)CC1C(=O)NCCN1Cc1ccccc1C(F)(F)F (centres undefined) | 40µM | x | x | n | n | x
CCOC(=O)c1cnc(-c2ccccc2)[nH]c1=O | n | u | n | n | n | n
Cc1cc(C(C)(C)CC(C)(C)C)ccc1OCCOCC[N+](C)(C)Cc1ccccc1 | n | n | n | n | x | n
Cc1cc(/C=N/n2cnnc2)c(C)n1-c1cc(Cl)ccc1Cl | 22.4µM | n | n | n | u | n
Cc1ccc(S(=O)(=O)N(C(=O)c2ccncc2)c2ccc(OC(=O)c3ccncc3)c3ccccc23)cc1 | 3.98µM | n | 20µM | n | n | n
COc1ccc(NC(=O)c2c(Nc3ccccc3)sc(C(=O)c3ccc(F)cc3)c2N)cc1 | n | n | u | n | n | n
CC(=O)c1c(C(C)=O)c(C)n(-c2nc(-c3cccs3)c(C)s2)c1C | n | n | n | n | n | n
NC(=O)SCC(=O)Nc1ccc(Cl)c(Cl)c1 | u | n | n | n | u | n
CCc1nnc(NC(=S)Nc2ccccc2)s1 | u | x | x | n | n | x
SMILES | ALDH1A1 block | IMPase cell inh | HPGD inh | IMPase Li cell | NPSR antag | 12-hLO inh
O=C(/C=C/c1c(F)cccc1Cl)c1ccc(F)cc1 | n | n | 13µM | n | n | u
O=C(NCc1n[nH]c(=S)n1-c1cccc(C(F)(F)F)c1)c1ccc(S(=O)(=O)N2CCCC2)cc1 | u | x | x | n | n | x
Cc1cc(S(=O)(=O)Nc2cccc(Cl)c2)c(C)s1 | n | x | x | n | n | x
O=C(CSc1ccc(-c2ccccc2)nn1)N1CCOCC1 | 28µM | n | n | n | n | n
Cc1cc(N(CCO)CCO)nc(-n2nc(C)cc2C)n1 | 11µM | n | n | n | n | n
COCCn1c(C(=O)N2CCCC2)cc2c1C[C@H]1CN(C(=O)c3ccccc3)[C@@](Cc3ccccc3)(C(=O)OC)[C@@H]21 | n | x | n | n | x | n
CC1(C)CC2CC(C)(CN2C(=O)COc2cccc3ccccc23)C1 (centres undefined) | n | n | 32µM | n | u | n
COc1ccc(C(=O)Oc2cc(/C=N/NS(=O)(=O)c3ccccc3)ccc2OC)cc1 | 3.2µM | n | n | n | n | n
CCCC12CN3CCN(CC(C3)/C1=N\NC(=O)c1ccc(C(C)(C)C)cc1)C2 | 32µM | n | n | n | n | n
CCn1c(SCC(=O)Nc2ccc3[nH]c(=O)[nH]c3c2)nnc1-c1ccccc1 | x | x | x | x | n | x
O=c1c2ccccc2n2c(-c3ccc(C(F)(F)F)cc3)nnc2n1Cc1ccccc1 | n | n | x | x | n | n
O=C(c1sc2cccc(F)c2c1Cl)N1CCN(c2ncccn2)CC1 | 28µM | x | n | n | n | n
COc1cc(NC(=O)CSc2nncn2C)cc(OC)c1OC | n | x | x | n | n | x
Cc1nc2nc(SCC(=O)N3CCOCC3)nn2c(C)c1Cc1c(F)cccc1Cl | u | n | 8.9µM | n | n | n
O=c1[nH]c(=S)c2c(n1-c1ccccc1)CCC2 | n | u | n | 10µM | u | n
COCC(=O)N1CCC[C@@]2(CCN(Cc3ccccc3OC)C2)C1 | n | x | n | n | x | n
O=C(NNC(=S)Nc1ccccc1)c1ccc2ncccc2c1 | 22.4µM | x | x | n | n | x
C=C(C)CNC(=O)CCc1nnc(C2(c3ccc(Cl)cc3)CCC2)o1 | n | x | x | n | n | x
CC(C)(C)c1ccc(C(=O)Nc2ccccc2Cl)cc1 | u | x | x | n | n | x
CCCCN(C(=O)c1c(C)[nH]c(C(=O)OCC)c1C)c1ccccc1 | n | n | n | n | n | n
O=C(NCc1ccccc1)c1csc2c1CCCC2 | n | x | x | n | n | x
O=C(NCc1cccnc1)/C(=C/c1ccc(-c2cccc(Cl)c2)o1)S(=O)(=O)c1ccccc1 | 13µM | n | n | n | 5µM | n
CC(C)NC(=O)c1ccc(S(=O)(=O)N(C)C)cc1 | n | x | x | n | n | x
CSc1ccc(S(=O)(=O)NCCSC(C)(C)C)cc1 | 7.94µM | n | n | n | n | n
O=[N+]([O-])c1ccc(OCc2cccc(COc3ccc([N+](=O)[O-])cc3)n2)cc1 | n | x | n | n | n | n
SMILES | ALDH1A1 block | IMPase cell inh | HPGD inh | IMPase Li cell | NPSR antag | 12-hLO inh
CCCC(=O)Nc1ccc(-c2ccc(NC(=O)CCC)cc2)cc1 | n | n | n | n | n | n
O=C(CN1CCN(S(=O)(=O)c2ccccc2F)CC1)Nc1ccccc1C(=O)c1ccccc1 | 2.8µM | x | x | n | n | x
OCCN1CCN(C(c2cccs2)c2ccc3cccnc3c2O)CC1 (centres undefined) | 1.3µM | n | 3.5µM | n | 10µM | 14µM
COc1ccc(OC)c(NC(=O)C(=S)NC2CCCCC2)c1 | 8.9µM | x | x | n | n | x
Cc1cc(C(F)(F)F)nn1CC(=O)NNC(=S)Nc1cccc(Cl)c1 | 20µM | n | n | n | n | n
O=C(C1CC1)N1CCCC(c2ccc(Cl)cc2)=N1 | n | x | x | n | n | x
O=C(CCN1C(=O)c2ccc([N+](=O)[O-])cc2C1=O)Nc1cccc(O)c1 | n | n | n | n | n | n
O=C(N=C1c2ccccc2CN1c1ccc(F)cc1)c1ccc(Cl)nc1 | 28µM | n | n | n | n | n

Bioassay records deposited in PubChem BioAssay by National Center for Advancing Translational Sciences (NCATS).
